Shiga inhibitor = Shiga toxin inhibition; Vero cells, Shiga toxin protein synthesis inhibition reporter; 290,000 compounds, 9.2% hits; AID 2315; inhibition, % at 38.7 µM; in the data active = inhibition mostly above about 28%, no sharp cut-off; inactive = mostly below about 43%; note: 0% is about no effect
Pf growth 96h = inhibits malaria parasite growth, 96 h | P. falciparum luciferase reporter growth, 96 h | Potency, µM (top dose mostly 28.7 µM), inactives show at the highest dose activity change, negative = inhibition, most hits filed as inhibitors | 320,000 compounds, 6.9% hits | AID 504834; note: potency is the fitted concentration of half-maximal effect; % is set by controls: 0 for no effect and ±100 for the full control effect
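Cell-based qHTS: luciferase-tagged P. falciparum in erythrocytes (2% hematocrit, 0.05% parasitemia final) incubated with compounds for 96 hours, 37 C, 5% CO2; luciferase detection reagent then added and luminescence measured.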
NS1 function inh = influenza NS1 inhibition | Potency, µM (doses to about 46.1 µM), for the others: at the highest dose activity, positive = more growth | AID 2326 | 270,000 compounds, 0.4% hits; calls by dose curve; note: potency is the fitted concentration of half-maximal effect; actives are rising curves; nearly all actives have a fitted effect of over 50% in size
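Recovery from NS1-induced slow growth read by OD600 in budding yeast switched to galactose assay medium (pH 6.0, -URA) at 1:100 dilution. Compound 23 nl per well; the matching strain lacking NS1 serves as control.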
Pf growth 48h = P. falciparum growth inhibition at 48 hours (one generation). P. falciparum luciferase growth in erythrocytes, 48 h. Potency, µM (top dose mostly 28.7 µM), for inactives: at the top dose activity change, negative = inhibition, hits mostly inhibitors. 310,000 compounds, 5.9% hits; note: potency is the fitted concentration of half-maximal effect; % is set by controls: 0 for no effect and ±100 for the full control effect
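Luciferase-expressing P. falciparum in infected erythrocytes (2% hematocrit, 0.1% parasitemia final) in RPMI 1640/0.5% Albumax were exposed to compound for 48 hours at 37 C, 5% CO2; growth read as luminescence.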
Cycloheximide cs = affects cycloheximide protein synthesis inhibition readout, counter-screen. cell reporter, cycloheximide protein synthesis inhibition counterscreen. max response, %. 300,000 compounds, 12% hits. AID 2314; in the data active = max response mostly above about 13%, no sharp cut-off; inactive = mostly below about 14%; note: read at 38.3 µM for the half of the compounds with a filed dose; 0% is about no effect
SARS PLpro yeast = inhibitors of SARS-CoV papain-like protease in yeast | S. cerevisiae expressing SARS-CoV PLpro, growth rescue | Potency, µM (doses to about 32.9 µM), for inactives: at the highest dose activity, positive = growth rescue, usual class: activators | 330,000 compounds, 0.19% hits | AID 485353; calls by dose curve; note: potency is the fitted concentration of half-maximal effect; 0% is about no effect; nearly all actives have a fitted effect of over 55% in size
* marks the source's active call; other numbers are inactive results; ? = inconclusive; nt = no result shown; + = active, no number; [ ] = dose if it differs, or a comment. Sampled rows, rich in hits. Any-hit rate of the full collection: about 21%. Unless noted, calls come from the whole dose curve; as a rule, active = well fitted inhibition curve with a large enough effect; inconclusive = small, poorly fitted or top-dose-only effect, or another doubt; inactive = no such curve, though single readings can be large or run the other way.

SMILES | Shiga inhibitor | Pf growth 96h | NS1 function inh | Pf growth 48h | Cycloheximide cs | SARS PLpro yeast
COc1cc(CC(=O)Nc2ncc(C)s2)cc(OC)c1OC | -15.3 | -8.7% | -2.1% | -11.7% | -2.2 | -1.3%
Cc1sc2ncnc(N3CCN(S(=O)(=O)c4ccccc4)CC3)c2c1C | nt | ? | nt | 13.1µM* | nt | -1.5%
CC(=O)Nc1ccc(S(=O)(=O)Nc2cccc(C(=O)Nc3ccccc3C(=O)O)c2)cc1 | -6.4 | -14.2% | 23.0% | 41.2% | -3.4 | -0.8%
Cn1cnc([N+](=O)[O-])c1Sc1ncn[nH]1 | -4.1 | ? | 9.8% | ? | -1.8 | -0.5%
COc1ccccc1-c1nnc(SC(C)C(=O)Nc2ccc(C(N)=O)cc2)o1 (stereo unspecified) | nt | -5.5% | nt | 6.4% | nt | 1.7%
O=C(CNS(=O)(=O)c1ccc(Br)cc1)NC1CCCC1 | -2.9 | 3.4% | 8.7% | -28.3% | -1.3 | 3.6%
Fc1ccc(Nc2ccc(-c3ccc(F)cc3)nn2)cc1 | 62.9* | -0.4% | -6.2% | 19.0% | 50.5* | -1.0%
COc1cc(C#Cc2c(-c3ccccc3)n(C)c3ccccc23)cc(OC)c1 | -5.8 | 11.7µM* | 16.0% | ? | 1.9 | -5.2%
COC(=O)c1sc(NC(=O)Cc2cccs2)nc1C | 70.2* | ? | -9.6% | 18.7% | 33.4* | -6.0%
C[C@@H]1CCC(=O)N(CC[C@H](Oc2ccccc2)c2ccccc2)CC1 | 1.1 | ? | -18.2% | ? | -1.7 | 5.0%
CNc1nc2c(-c3ccc(Cl)cc3)nnn2c2ccccc12 | 16.8 | -23.1% | 0.7% | 1.8% | 14.6 | 0.6%
Cc1ccc(-c2[nH]nc3c2C(c2ccccc2OC(=O)N2CCOCC2)C(C#N)=C(N)O3)cc1 (stereo unspecified) | 42.0 | 10.4µM* | -132.1% | ? | 17.3 | -4.4%
COc1ccc(-c2nc(CN3CCCCC3CCc3ccccn3)c(C)o2)cc1 (stereo unspecified) | 31.4 | ? | 4.9% | ? | -3.0 | 0.7%
COc1cc(NC(=O)c2ccc(N)nc2)cc(C(=O)Nc2cccc(C(F)(F)F)c2)c1 | 54.8* | 0.738µM* | -0.3% | 0.738µM* | 13.1 | -1.5%
CC(C)CN(CC(C)C)S(=O)(=O)N1CCC(C(=O)NC2CCCCCCC2)CC1 | -15.2 | 11.7µM* | -6.0% | ? | -1.6 | 2.1%
CCOc1ccc(CNC(=O)CCn2c(=O)oc3ccccc32)cc1OC | -14.4 | 9.28µM* | 4.0% | ? | -1.6 | 8.0%
Cc1ccc(CS(=O)(=O)c2ncc(Cl)c(C(=O)Nc3ccc(OC(F)F)cc3)n2)cc1 | 26.7 | 4.6% | -19.7% | 30.5% | 17.4* | -4.8%
COc1ccc(C(C)NC(=O)Cc2cccs2)cc1 (stereo unspecified) | -3.5 | -9.3% | 11.4% | 13.8% | 0.5 | 1.0%
Cc1ccc(OCC(=O)NCC(=O)Nc2ccc(F)cc2)c([N+](=O)[O-])n1 | -3.0 | 77.5% | 5.2% | 23.6% | -1.1 | -6.1%
CC(C)NC(=S)N/N=C/c1ccc(C(C)(C)C)cc1 | 28.3 | ? | -4.1% | ? | 21.4* | 14.6%
O=C(OCC(=O)N1CCc2ccccc21)c1ccccc1 | 117.9* | 186.9% | -13.8% | 180.8% | 42.7* | -0.2%
Cc1sc2nc(CSc3ccc([N+](=O)[O-])c(C(F)(F)F)c3)[nH]c(=O)c2c1C | 7.7 | 24.3% | 13.8% | 17.3% | 4.3 | 16.0%
O=S(=O)(c1ccc2c(c1)OCCO2)N1CCN(c2ncnc3sccc23)CC1 | -12.3 | -20.1%[5.75 µM] | nt | ? | -2.4 | -1.5%
CCCCOc1ccc(C(=O)NCC(=O)NCC2CCCO2)cc1 (stereo unspecified) | -6.4 | 27.2% | 8.9% | ? | 0.6 | 0.5%
CCC1CCCCN1C(=S)Nc1ccc(OC(F)F)cc1 (stereo unspecified) | 11.9 | 64.1% | 15.3% | 8.2% | 6.4 | 9.9%
SMILES | Shiga inhibitor | Pf growth 96h | NS1 function inh | Pf growth 48h | Cycloheximide cs | SARS PLpro yeast
CN1CN(C)C(c2ccncc2)=C1c1ccncc1 | 23.0 | ? | -14.6% | 0.5% | -0.3 | -4.9%
CCOc1ccccc1N1CCN(C(=O)c2ccc(Cl)c(S(=O)(=O)N3CCCCC3)c2)CC1 | nt | 5.22µM* | nt | 11.7µM* | nt | -0.4%
CCCN(CCC)[C@@H]1CCc2cccc(O)c2C1 | -6.1 | 4.15µM* | 0.0% | 5.22µM* | -4.1 | 0.6%
COc1ccc(/C=N/OCC(=O)NC(c2ccccc2)c2ccccc2)cc1OC | 2.1 | 8.28µM* | 16.1% | 9.28µM* | 10.3 | 15.8%
O=C(O)[C@H](CCc1ccccc1)N1C(=O)c2ccccc2C1=O | nt | nt | 1.4% | nt | nt | nt
Cc1cc(C#Cc2c(-c3ccccc3)n(C)c3ccccc23)ccc1F | 4.7 | 5.86µM* | 14.0% | ? | -1.4 | -14.3%
CN(CC(=O)Nc1cccc(F)c1)CC(=O)N(C)CC(=O)Nc1ccccc1Br | nt | ? | nt | -25.6% | nt | -5.7%
Brc1ccc(C2=Nn3cnnc3SC2)cc1 | 22.1 | ? | -23.2% | 154.0% | -2.0 | -4.9%
COc1ccc(CNC(=O)c2nc(S(=O)(=O)Cc3ccccc3)ncc2Cl)cc1 | 14.5 | 43.6% | 17.8% | 24.6% | 28.9* | -8.4%
COC(=O)c1ccc2c(c1)c(C#Cc1ccccc1)c(-c1ccccc1)n2C | + | nt | nt | nt | 59.9* | 12.3%
Cc1nnc(SCC(=O)NCC(=O)Nc2ccc(F)c(F)c2F)n1N | nt | nt | nt | nt | nt | -0.6%
COc1ccc(S(=O)(=O)N2CCC(C(=O)NCC3CC3)CC2)cc1 | -5.9 | 3.1% | 1.6% | 10.4µM* | -4.1 | -0.6%
CC(=O)NC12CC3CC(C1)CC(C(=O)Nc1nc4ccc(F)cc4s1)(C3)C2 | 70.7* | -21.8% | 9.6% | 12.1% | 45.0* | 2.5%
Cc1c(C(=O)Nc2ccc(S(=O)(=O)Nc3ncccn3)cc2)oc2ccc(F)cc12 | 16.5 | -0.3% | 2.0% | -13.5% | 9.6 | 4.7%
Nc1ccc(NC(=O)c2cccc(C(=O)Nc3ccc(N)cc3Cl)c2)c(Cl)c1 | -2.6 | 143.4% | 0.0% | -18.6% | -0.6 | -0.4%
CN1CCN(S(=O)(=O)c2cccc(C(=O)N(C)CC(=O)Nc3ccc(F)c(F)c3F)c2)CC1 | nt | 0.4% | nt | ? | nt | 4.3%
O=C(c1cccc(S(=O)(=O)Nc2ccccc2F)c1)N1CCN(c2ccccc2F)CC1 | -8.9 | 4.0% | 1.6% | 12.4% | -0.5 | 2.0%
O=C(Nc1nc(-c2ccccn2)cs1)C1CC(=O)N(c2ccc3c(c2)OCCO3)C1 (stereo unspecified) | 18.1 | ? | 0.8% | 14.0% | 24.5* | 0.2%
Cc1oc(-c2cccc(F)c2)nc1CN1CCCCC1CCc1ccccn1 (stereo unspecified) | 6.5 | ? | 3.4% | 13.1µM* | -4.4 | -0.7%
C#Cc1ccc([C@@H]2C=C(C(=O)Nc3ccccc3)O[C@H](OCC)[C@H]2CCCO)cc1 | -8.0 | 1.85µM* | -1.3% | ? | -1.6 | -1.8%

Screens (PubChem BioAssay)
